From PubChem
D2 ag-1 – D2 dopamine receptor (human) agonism; AID 485358; P14416; HEK293 T-REx D2 cells, calcium flux agonist mode; activation, % at 2 µM; 340,000 compounds, 0.53% hits;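 active = activation over 3 SD above normal in the single-dose calcium agonist read, cut at about 30% in these data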; also: 0% is about no effect
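Tetracycline-induced HEK293 Trex cells with D2 receptor force-coupled to calcium signaling, plated overnight at 30 C and loaded with no-wash calcium dye. Calcium flux read kinetically for 180 s after compound addition; responses flag agonists.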
D2 ag-2 – agonists of human D2 dopamine receptor (beta-arrestin); activation, % (no concentration beside the values); AID 624465; P14416; DiscoveRx PathHunter D2 beta-arrestin, luminescence, 90 min; 100% = 57 uM dopamine signal; 360,000 compounds, 0.084% hits; in the data active = activation above about 40%; inconclusive = between about 15% and that limit
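DiscoveRx PathHunter D2 beta-arrestin cells (2,100/well) attached overnight, then compound-stimulated 90 min at 37 C in HBSS/10 mM HEPES/0.1% Tween-20 buffer; beta-galactosidase complementation read by luminescence after 1 h at ambient temperature. Dopamine 57 uM final (EC100) as control.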
D2 PAM-1 – human D2 receptor positive allosteric modulation | P14416 | DiscoveRx D2 beta-arrestin cells, luminescence, 90 min; 100% = 57 uM dopamine signal | potentiation, % (concentration not given with the values) | AID 624464 | 360,000 compounds, 0.23% hits; in the data active = potentiation above about 50%; inconclusive = mostly about 30% to 49%
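PathHunter D2 cells, attached overnight at 37 deg C, received compound in DMSO plus dopamine at EC20 (50 nM final) for 90 min at 37 deg C. Beta-arrestin recruitment was read as luminescence after 1 h with detection reagent at ambient temperature.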
D2 PAM-2 – positive allosteric modulators of human D2 dopamine receptor; P14416; HEK293 T-REx D2, calcium flux, EC20 dopamine potentiation; potentiation, % at 10 µM; 340,000 compounds, 0.34% hits; AID 485347;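 active = potentiation over 3 SD above the plate norm, cut at about 30% in these data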; also: 0% is about no effect
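Tetracycline-induced HEK293 T-REx cells force-coupled to calcium signalling expressed D2; compounds were pin-added after a 10 s baseline, read kinetically 180 s, then an EC20 dopamine challenge followed with a further 180 s calcium read.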
D2 antagonist – D2 dopamine receptor (human) antagonism; P14416; HEK293 TREx D2 cells, calcium flux, dopamine EC80; inhibition, % at 10 µM; 340,000 compounds, 2% hits; AID 485344; in the data active = inhibition above about 30%; inactive = below that, where a call was filed; also: 0% is about no effect
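Inhibition of EC80 dopamine-driven calcium flux, recorded kinetically, defines activity here; cells are a tetracycline-induced HEK293 T-REx line expressing force-coupled D2.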
D3 arrestin ag – activates human D3 dopamine receptor beta-arrestin recruitment; 2,300 compounds, 4% hits; DiscoveRx D3 beta-arrestin cells, luminescence, 90 min; Potency, µM (titrated, usually from 76.9 µM), without a hit: at the highest dose activation, hits mostly activators; shares compounds with D2 ag-1; AID 720506;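 also: potency is read from the fitted curve at half-maximal effect; 100% = dopamine control response; nearly all actives have a fitted effect of over 70% in size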
Target sequence (P35462 whole entry, looked up): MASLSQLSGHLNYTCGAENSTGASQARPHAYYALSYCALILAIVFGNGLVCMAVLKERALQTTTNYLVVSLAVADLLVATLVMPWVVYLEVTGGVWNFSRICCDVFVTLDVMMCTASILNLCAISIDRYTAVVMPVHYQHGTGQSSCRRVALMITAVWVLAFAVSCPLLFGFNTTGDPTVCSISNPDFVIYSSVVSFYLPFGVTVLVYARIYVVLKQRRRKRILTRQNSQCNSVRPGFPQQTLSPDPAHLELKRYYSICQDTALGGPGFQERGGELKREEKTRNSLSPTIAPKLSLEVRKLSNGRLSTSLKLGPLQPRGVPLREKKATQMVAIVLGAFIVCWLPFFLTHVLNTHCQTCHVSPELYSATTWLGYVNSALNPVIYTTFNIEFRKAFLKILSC
D2 ag-3 – activates human D2 dopamine receptor in D3 counterscreen; DiscoveRx PathHunter D2 beta-arrestin, luminescence, 90 min; response scale: percent relative to full dopamine signal; shares compounds with D2 ag-1; Potency, µM (highest dose often 76.9 µM), for inactives: top-dose activation, actives largely listed as activators; 2,300 compounds, 5.9% hits; also: potency is read from the fitted curve at half-maximal effect; % of control where 0% means no effect; nearly all actives have a fitted effect of over 70% in size
An asterisk follows results filed as active; ? = inconclusive; · = no result given. Shown are actives, neighbours in structure and some others; about 2.4% of the full set was active somewhere. Unless noted, calls follow the shape of the dose curve; as a rule, active = well fitted activation curve with a large enough effect; inconclusive = small, poorly fitted or top-dose-only effect; inactive = flat fitted curve, though single readings scatter.

SMILES | D2 ag-1 | D2 ag-2 | D2 PAM-1 | D2 PAM-2 | D2 antagonist | D3 arrestin ag | D2 ag-3
Cc1cccc(N2CCN(CC(O)COc3ccccc3)CC2)c1 (centres undefined) | · | 3 | -17 | · | · | · | ·
CC(C)CCn1nnnc1CN1CCN(c2ccccc2)CC1 | 52* | 4 | -6 | -19 | 50* | -7% | 10%
CN1CCN(C(=O)c2ccccc2NC(=O)c2ccccc2Br)CC1 | 0 | 2 | 6 | 9 | 3 | · | ·
COc1ccccc1N1CCN(C(=O)c2cc(-c3ccc(C)c(F)c3)on2)CC1 | 1 | · | · | 6 | · | · | ·
Cc1oc2c(c1C(=O)c1ccccc1)C(=O)C(=O)c1ccccc1-2 | 3 | ? | 12 | 0 | -27 | · | ·
Cc1ccc(Cn2c(=O)c3ccccc3n3c(CCC(=O)NCCN4CCOCC4)nnc23)cc1 | 63* | 5 | -8 | -27 | -11 | -8% | -1%
Cc1ccc(C(=O)NCC(c2ccco2)S(=O)(=O)c2ccc(Cl)cc2)cc1C (centres undefined) | 1 | · | · | -13 | · | · | ·
CCc1ccc(N=C2NC(=O)/C(=C/c3cc(OC)c(OC)c(OC)c3)S2)cc1 | 1 | 1 | -9 | -7 | -8 | · | ·
COc1ccc(NC(=O)c2c(NCc3cccs3)sc3c2CCCCC3)cc1 | 0 | · | · | 16 | · | · | ·
O=C(NCCCN1CCN(c2ccccc2)CC1)Nc1ccccc1C(F)(F)F | 78* | ? | -8 | -20 | 75* | ? | 21%
Cc1ccc(S(=O)(=O)Nc2cccc(C(=O)NCCN3CCOCC3)c2)cc1F | 1 | -6 | -1 | -11 | -21 | · | ·
Cc1ccc(NC(=O)c2ccc(NCCCN3CCC(C)CC3)c([N+](=O)[O-])c2)cc1F | 29 | -2 | -12 | -17 | 5 | -17% | 10%
CCCC(=O)Nc1ccc2c(c1)nc(CCN1CCN(c3ccccn3)CC1)n2C | 67* | 8 | -10 | -22 | 47* | ? | ?
N#Cc1ccccc1OCC(=O)OCCCOC(=O)COc1ccccc1C#N | 62* | -1 | -4 | -19 | 15 | 1% | -2%
O=C(NCc1ccc2c(c1)OCO2)c1nc(Cn2cc(Br)cn2)no1 | · | 2 | -4 | · | · | -1% | -3%
Cc1c(C)n(C)c2ccc(C(=O)N3CCN(c4ccccc4)CC3)cc12 | 1 | -2 | 2 | -6 | · | · | ·
Cc1ccccc1OCc1nnc(SCc2cc(=O)c3cccc(F)c3[nH]2)n1C | · | · | · | 8 | · | · | ·
COc1ccc2sc(-c3ccccc3OC)c(-c3ccc(OC)c(F)c3)c2c1 | 48* | -1 | -6 | -34 | 3 | -6% | -2%
O=C1CSC(c2cccnc2)N1Cc1cccnc1 (centres undefined) | 0 | -2 | 7 | -1 | -17 | · | ·
CCN(CC)CCN(C)C1CCC(c2ccccc2)CC1 (centres undefined) | 46* | -2 | -16 | -18 | -7 | -5% | 3%
COc1ccc(N2CCN(CCCNC(=O)CCC(=O)N3CCOc4ccc(Cl)cc43)CC2)cc1 | 0 | -6 | -39 | -27 | -4 | · | ·
C=CCC1Cc2c(cccc2[N+](=O)[O-])C(CC=C)N1 (centres undefined) | 50* | ? | ? | -13 | 36* | ? | 22µM*
COc1ccccc1N1CCN(C2CCN(S(=O)(=O)c3ccc(NC(C)=O)cc3)CC2)CC1 | 49* | ? | -16 | -16 | 32* | -13% | 20%
O=C1CC(c2nnc(Cc3ccc(F)cc3Cl)o2)CN1c1ccccc1 (centres undefined) | 1 | · | · | 0 | · | · | ·
COc1ccc(-n2nc3c(N4CCCC(C(=O)NCc5ccc(C)cc5)C4)nnc(C)c3c2C)cc1 (centres undefined) | 1 | · | · | 15 | · | · | ·
SMILES | D2 ag-1 | D2 ag-2 | D2 PAM-1 | D2 PAM-2 | D2 antagonist | D3 arrestin ag | D2 ag-3
Cc1ccc(S(=O)(=O)N2CCOC2CNC(=O)C(=O)NCc2ccc3c(c2)OCO3)cc1 (centres undefined) | 4 | -1 | -13 | -3 | 66* | -1% | 4%
c1ccc(N2CCN(CCc3nnc4n3CCCCC4)CC2)cc1 | 32* | 5 | -20 | 11 | 27 | -2% | 8%
COc1ccc(-c2cc(C(F)(F)F)n3ncc(C(=O)N4CCc5ccccc5C4)c3n2)cc1 | 1 | -1 | -5 | 2 | -8 | · | ·
NS(=O)(=O)c1ccc(CCNC(=O)C2CCN(S(=O)(=O)c3ccccc3)CC2)cc1 | -1 | -3 | -3 | 7 | -11 | · | ·
Cc1ccc(-c2nc3c(c(SCC(=O)Nc4cccc(C(=O)O)c4)n2)Cc2cccc(C)c2O3)cc1 | 0 | · | · | -8 | · | · | ·
O=C(C[n+]1ccccc1)N/N=C/c1cccc(Cl)c1Cl | 1 | -7 | -7 | 8 | -11 | · | ·
CCOC(=O)CNC=C(C(=O)OCC)C(=O)OCC | -1 | -2 | 8 | 15 | -4 | · | ·
CCOc1ccccc1NC(=O)Nc1cc(C(=O)NCc2ccc(C)cc2)ccc1N1CCCC1 | 7 | · | · | 9 | · | · | ·
COC(=O)c1c(C)nn(-c2ccc(F)cc2)c1-n1cccc1 | 11 | · | · | -3 | · | · | ·
CCOC(=O)C1=CCN(Cc2ccccc2)CC1 | 83* | 77* | 13 | -17 | 101* | 19% | ?
Cc1cc(NC(=O)CSc2nc3cc(Cl)ccc3c(=O)n2CC(C)C)no1 | 1 | · | · | -4 | -8 | · | ·
CC(C)NC(=O)c1sc2ncccc2c1-n1cccc1 | -1 | · | · | -2 | · | · | ·
Cc1ccc(CNC(=O)CCN2C(=O)C(C)Oc3ccc(C)cc32)cc1 (centres undefined) | -1 | · | · | 19 | · | · | ·
CCc1nn2c(-c3ccco3)ccnc2c1-c1ccc(F)cc1 | 1 | · | · | -5 | · | · | ·
CCSc1nnc2ccc(-c3ccc(C)cc3)nn12 | 0 | -2 | -14 | 4 | -10 | · | ·
COC(=O)c1ccc(OCC(O)CN2CCN(CC(O)COc3ccc(C(=O)OC)cc3)CC2)cc1 (centres undefined) | 0 | -2 | -4 | 10 | 4 | · | ·
COc1ccccc1-c1oc2ccccc2c1-c1ccc2cc[nH]c2c1 | 0 | 4 | -3 | 16 | -5 | 1% | 3%
O=C(O)CC1Sc2ccccc2NC1=O (centres undefined) | 51* | -6 | -19 | -28 | 6 | -7% | -2%
O=C(CCC1N=C2c3ccccc3N=C(SCc3ccc(F)cc3)N2C1=O)NCc1ccc(F)cc1 (centres undefined) | 0 | · | · | 2 | · | · | ·
